High-throughput results deposited in PubChem by several laboratories.
Hits are enriched below; roughly 3.6% of the tested compounds scored in any of these assays.
FAS-TE inh: blocks the thioesterase domain of human fatty acid synthase; actives 0.67% (n = 360,000); inhibition, % at 15 µM; recombinant FAS-TE, OMFH fluorogenic substrate, fluorescence endpoint; AID 602261;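 active = compounds whose normalised, plate-corrected inhibition of enzyme fluorescence in the single-dose primary screen is 50% or more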;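 note: 0% = DMSO with enzyme and 100% = substrate without enzyme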
NadD inh: inhibitors of Staphylococcus aureus NadD; inhibition, % at 20 µM; purified NadD enzyme, colorimetric absorbance read-out; actives 0.78% (n = 360,000); in the data active = inhibition above about 26%
NRP1-CendR mod: alters CendR peptide binding to human NRP-1; O14786; FAM-RPARPAR peptide binding to NRP-1, fluorescence polarization; inhibition, % at 25 µM; actives 0.85% (n = 360,000); AID 602438;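 active = inhibition or corrected inhibition above about 18%, plus a signal ratio from 0.5 to 1.5, limit read from the data, passing the limit was not always enough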
Myeloid diff MLP: compounds promoting myeloid differentiation. ER-HoxA9 myeloid progenitors, lysozyme-GFP differentiation, flow cytometry. calls only at 10 µM. actives 1% (n = 360,000);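 active = normalized GFP-positive differentiation at or above the plate's own cutoff, the solvent-only control mean plus 3 SD; inconclusive = no clear call, values can overlap the other calls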;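 note: cells exposed to compound for four days before flow analysis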
CRFBP-R2 block: antagonists of CRF-binding protein/CRF-R2 receptor complex. HEK293 CRF-R2/CRF-BP, CRF-induced calcium fluorescence. actives 0.59% (n = 350,000). AID 588475. inhibition, % at 11.8 µM;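 active = inhibition of the ligand-induced calcium signal above about 50% at the single tested concentration, limit read from the data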
Numbers without * were called inactive; i = inactive; ? = inconclusive; / = not tested or not shown; + = active, no number.

SMILES	FAS-TE inh	NadD inh	NRP1-CendR mod	Myeloid diff MLP	CRFBP-R2 block
O=C1CC2CS(=O)(=O)CC2N1c1ccc(Oc2ccccc2)cc1 (stereo not drawn)	-3	5	0	i	121*
Cn1c(=O)c2c(-c3ccccc3)n(-c3cccc(O)c3)cc2n(C)c1=O	-1	0	6	i	/
CCc1cc(C(=O)c2ccc(OC)cc2)c(N)s1	8	4	-7	i	-10
CCCN1CCC(=O)N([C@H](CSc2ccc(OC)cc2)Cc2ccccc2)CC1	-6	-9	-8	+	4
CN(C)CCNC(=O)CN1C(=O)CSc2ccc(S(=O)(=O)N3CCCCC3)cc21	-2	-4	17	i	3
CCOC(=O)CNC(=O)Cn1cnc2sc(C)c(S(=O)(=O)N3CCOCC3)c2c1=O	-6	-17	4	i	10
COC(=O)CCC(=O)OC1(C)C(=O)C=C2C=C(C3CC3)N(c3ccccc3)C=C2C1=O (stereo not drawn)	-2	6	13	i	24
CC(C)(C)CC(=O)Nc1ccc(C(N)=O)cc1	-8	1	26*	i	10
C[C@H](CO)N1C[C@H](C)[C@@H](CN(C)Cc2ccc(Cl)c(Cl)c2)Oc2c(NC(=O)Cc3ccccc3)cccc2C1=O	19	-3	9	+	-1
CS(=O)(=O)Nc1nc2n(n1)C(c1ccccc1)CC(c1ccccc1)N2 (stereo not drawn)	-2	-3	10	i	106*
CC(=O)N1CCc2cc(S(=O)(=O)CCC(=O)Nc3ccccc3F)ccc21	-8	-3	-3	+	10
COc1cc(-c2nnc(SCC(=O)Nc3ccc(C(=O)O)cc3)o2)cc(OC)c1OC	-4	3	31*	i	1
Cn1c(=O)cc(OCCCC(=O)NCCC2=CCCCC2)c2ccccc21	3	-2	-3	i	-3
C=CCOc1c(CNc2cccc(C(=O)O)c2)cccc1OCC	-4	-3	-4	i	64*
Cc1cccc(CNc2ncnc3ccc(-c4ccoc4)cc23)c1	20	4	18	i	-3
CCOC(=O)Cc1nn2c(=O)cc(C)nc2s1	-13	-3	-15	+	-35
O=C(O)[C@H](Cc1ccccc1)Nc1ccc([N+](=O)[O-])cn1	-4	-7	-1	i	-7
CNC(=S)N(Cc1cccs1)Cc1cc2ccc(OC)cc2[nH]c1=O	3	-2	20	i	-56
Cc1ccccc1N1C(N)=NC(N)=NC1(C)C	/	/	/	+	6
C[C@@H]1CN([C@@H](C)CO)C(=O)c2cc(Br)cnc2O[C@@H]1CN(C)Cc1ccc(Oc2ccccc2)cc1	9	-6	-2	i	-8
CCc1ccc(/C=C2\SC(=S)N(CCCC(=O)N(CCO)c3ccccc3)C2=O)cc1	25	-2	28*	i	-9
COc1ccc(N2CCN(C(=O)C(Cc3ccccc3)n3cccc3)CC2)cc1 (stereo not drawn)	6	0	-17	i	22
COc1ccc(CCNC(=O)c2ccc(Cl)c(S(=O)(=O)N(C)c3ccccc3)c2)cc1	23	-8	23*	i	-7
COc1cc(/C=C2/C(=N)N3N=C(C)SC3=NC2=O)ccc1OS(=O)(=O)c1ccc(C)cc1	0	1	-3	i	-3
CCCCN1C(=O)C(CC(=O)NCCN2CCOCC2)CC(C(=O)N(C(C)C)C(C)C)=C1C (stereo not drawn)	-3	-2	10	i	-9
SMILES	FAS-TE inh	NadD inh	NRP1-CendR mod	Myeloid diff MLP	CRFBP-R2 block
O=C1CC(Nc2cc(=O)[nH]c(=O)[nH]2)C(=O)N1c1ccccc1Cl (stereo not drawn)	-4	-8	4	i	82*
Cc1ccc(/C=C2/SC(=S)N(C3CCCCC3)C2=O)o1	11	25	-66	i	0
CN1/C(=C\C(=O)COC(=O)Cn2nnc(-c3ccccc3)n2)C(C)(C)c2ccccc21	12	-7	-52	+	9
O=C(OCc1ccc2c(c1)OCO2)c1ccc(S(=O)(=O)N2CCCC2)cc1	28	-11	-14	i	114*
Cc1cc(C)c(NC(=O)/C(=C/c2ccccc2)c2ccccc2)c(C)c1	21	3	-2	i	67*
O=C1CCN(CCc2ccccc2)CCN1[C@H](COc1ccccc1)Cc1ccccc1	30	-3	1	i	9
Cc1ccc(CCNC(=O)CCNS(=O)(=O)c2ccc3c(c2)c(=O)n(C)c(=O)n3C)cc1	-1	4	-8	i	18
Cc1ccccc1-c1cc(C(=O)O)nn1CC1CC(c2cccc([N+](=O)[O-])c2)=NO1 (stereo not drawn)	-2	3	10	i	-6
COC(=O)C1=C(N)c2c(F)cccc2C1(C#N)c1ccccc1 (stereo not drawn)	0	-3	5	i	58*
COc1cc(/C=C2/C(=O)NN(c3ccc(Cl)c(Cl)c3)C2=O)cc([N+](=O)[O-])c1O	5	10	-83	i	8
CC(=O)[C@H]1[C@@H]2C(=O)N(c3cccc(Cl)c3)C(=O)[C@@H]2[C@H]2c3ccccc3C=CN21	-7	10	-15	i	-14
CC(=O)c1ccc(S(=O)(=O)N2CCN(c3nc(-c4cccnc4)nc4ccccc34)CC2)cc1	17	19	0	i	-2
CCN(C(=O)CSc1nc2ccccc2o1)c1c(N)n(Cc2ccccc2)c(=O)[nH]c1=O	-3	-2	-5	i	-7
N/C(=N\c1nc2c(c(=O)[nH]1)CCCC2)Nc1ccccc1	-5	-2	-11	i	6
N#C/C(=C/c1ccccc1)c1nn(CCO)c(N)c1C#N	-4	1	-25	i	37
Cc1ccc(S(=O)(=O)/N=C2/C=C(Sc3ncn[nH]3)C(=O)c3ccccc32)cc1	-1	50*	13	?	-7
CC(C)C[C@H]1CN([C@@H](Cc2ccccc2)CN2CCC[C@@H]2CN2C(=O)C(=O)NC[C@@H]2Cc2ccccc2)C(=O)C(=O)N1CCc1ccccc1	18	22	0	i	/
COc1cc(/C=N/NC(=O)C(=O)NCC2CCCO2)ccc1O (stereo not drawn)	-7	1	39*	i	-26
CC(Cc1ccccc1)C(=O)N[C@@H](CO)Cc1ccccc1 (stereo partly drawn)	-5	-4	-5	+	-4
CC(=O)c1ccc(C(=O)Nc2ccc(N3CCOCC3)cc2)cc1	-4	-1	7	i	5
O=C(O)CCC(=O)NNC(=O)c1ccc([N+](=O)[O-])cc1	-2	-3	6	i	39
CCOC(CCn1c(SCc2cccc([N+](=O)[O-])c2)nc2ccccc2c1=O)OCC	31	2	-6	+	-11
O=C(NNC(=S)NC(=O)c1ccccc1Cl)c1cccc([N+](=O)[O-])c1	5	-5	10	i	36
COc1ccc(NC(=O)c2ccc(CN(c3cc(Cl)ccc3C)S(=O)(=O)c3ccccc3)cc2)cc1OC	62*	7	-2	i	1
COc1ccc(NC(=O)COC(=O)C2CCCN2C(=O)OC(C)(C)C)cc1Cl (stereo not drawn)	2	-2	-2	i	-2
O=C(c1ccncc1)N(Cc1ccccc1)Cc1nc2ccccc2c(=O)[nH]1	1	-1	-13	+	-24
